# Data as given in PMC7862700, “An all-to-all approach to the identification of sequence-specific readers for epigenetic DNA modifications on cytosine”.
# Assays:
# Experiment in all cases: DAPPL (digital affinity profiling via proximity ligation, sequencing); 10 mM Tris-HCl pH 7.5, 50 mM NaCl, 1 mM DTT, 4% glycerol, room temperature, 30 min; GST-TFs on glutathione beads, 16-mer random dsDNA library, 0.1% formaldehyde crosslink after washing; high values mean tight binding
# [1] = biological target: T1, FLI1 (Homo sapiens, UniProt Q01543 1-452); settings: protein: recombinant; tags: N-terminal GST; dsDNA, one strand shown
# T1 sequence: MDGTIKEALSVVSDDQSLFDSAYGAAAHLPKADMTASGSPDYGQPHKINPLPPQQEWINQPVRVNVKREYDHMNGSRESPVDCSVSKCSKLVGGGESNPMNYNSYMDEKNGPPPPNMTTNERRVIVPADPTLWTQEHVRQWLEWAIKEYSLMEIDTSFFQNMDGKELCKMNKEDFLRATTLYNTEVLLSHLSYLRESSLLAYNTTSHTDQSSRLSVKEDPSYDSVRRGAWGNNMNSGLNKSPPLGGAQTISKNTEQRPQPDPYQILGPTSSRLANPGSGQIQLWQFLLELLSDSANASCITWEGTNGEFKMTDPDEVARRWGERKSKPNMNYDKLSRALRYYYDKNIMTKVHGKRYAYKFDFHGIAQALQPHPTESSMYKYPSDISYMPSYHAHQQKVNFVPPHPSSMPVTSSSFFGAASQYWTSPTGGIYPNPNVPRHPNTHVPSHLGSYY
# Method in brief: (§1)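 Each value of binding signal is a hexamer's read frequency for a factor divided by the same hexamer's frequency in the tag-only sample. Barcoded, bead-captured GST fusions of human transcription factors made in yeast were pooled with that sample and incubated with 200 nmole of a random double-stranded 16-mer DNA library in Tris/NaCl/DTT/glycerol buffer at room temperature for 30 min. Washing, 0.1% formaldehyde crosslinking, proximity ligation, PCR and Illumina NextSeq500 sequencing followed.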
# [2] = biological target: T2, ELK1 (Homo sapiens, UniProt P19419 1-428); settings: protein: recombinant; tags: N-terminal GST; dsDNA, one strand shown
# T2 sequence: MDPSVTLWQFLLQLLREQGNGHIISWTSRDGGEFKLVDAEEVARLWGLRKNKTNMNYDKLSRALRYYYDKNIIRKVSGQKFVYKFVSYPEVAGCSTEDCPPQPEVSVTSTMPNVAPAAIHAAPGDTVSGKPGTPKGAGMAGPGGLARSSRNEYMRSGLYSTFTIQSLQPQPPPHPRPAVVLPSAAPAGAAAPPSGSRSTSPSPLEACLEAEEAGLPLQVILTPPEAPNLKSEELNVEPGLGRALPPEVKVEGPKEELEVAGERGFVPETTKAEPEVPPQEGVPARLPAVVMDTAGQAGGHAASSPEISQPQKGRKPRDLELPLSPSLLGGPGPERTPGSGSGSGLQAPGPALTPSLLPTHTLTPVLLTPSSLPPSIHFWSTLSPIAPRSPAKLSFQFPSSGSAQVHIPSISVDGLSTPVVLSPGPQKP
# Method in brief: as §1
# [3] = biological target: T3, GABPA (Homo sapiens, UniProt Q06546 1-454); settings: protein: recombinant; tags: N-terminal GST; dsDNA, one strand shown
# T3 sequence: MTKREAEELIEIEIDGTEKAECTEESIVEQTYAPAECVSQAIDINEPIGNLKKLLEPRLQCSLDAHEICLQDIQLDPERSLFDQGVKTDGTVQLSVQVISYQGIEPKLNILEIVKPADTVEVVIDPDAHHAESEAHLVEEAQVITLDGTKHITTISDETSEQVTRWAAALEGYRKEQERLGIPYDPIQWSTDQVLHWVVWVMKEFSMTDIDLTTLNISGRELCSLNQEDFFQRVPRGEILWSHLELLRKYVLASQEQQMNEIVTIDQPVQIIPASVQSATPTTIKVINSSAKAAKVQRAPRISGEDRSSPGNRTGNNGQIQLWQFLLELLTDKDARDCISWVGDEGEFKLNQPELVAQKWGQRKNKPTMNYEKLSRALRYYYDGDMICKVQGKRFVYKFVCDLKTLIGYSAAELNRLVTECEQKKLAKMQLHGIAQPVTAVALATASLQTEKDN
# Method in brief: as §1
# [4] = biological target: T4, ERG (Homo sapiens, UniProt P11308 1-479); settings: protein: recombinant; tags: N-terminal GST; dsDNA, one strand shown
# T4 sequence: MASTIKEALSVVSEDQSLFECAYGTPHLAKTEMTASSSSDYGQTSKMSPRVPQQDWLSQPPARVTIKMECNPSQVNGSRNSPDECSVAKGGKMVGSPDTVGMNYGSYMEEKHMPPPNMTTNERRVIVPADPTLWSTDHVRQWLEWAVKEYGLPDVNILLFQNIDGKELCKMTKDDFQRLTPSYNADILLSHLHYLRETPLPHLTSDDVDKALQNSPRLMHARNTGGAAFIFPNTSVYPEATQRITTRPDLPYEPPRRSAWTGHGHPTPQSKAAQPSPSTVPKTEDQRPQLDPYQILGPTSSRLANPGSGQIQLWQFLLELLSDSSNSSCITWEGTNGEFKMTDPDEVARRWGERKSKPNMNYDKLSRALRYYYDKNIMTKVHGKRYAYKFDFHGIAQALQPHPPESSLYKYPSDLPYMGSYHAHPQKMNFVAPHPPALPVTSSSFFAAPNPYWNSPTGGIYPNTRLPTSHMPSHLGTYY
# Method in brief: as §1
# [5] = biological target: ELF1 (Homo sapiens, UniProt P32519 1-619); settings: protein: recombinant; tags: N-terminal GST; dsDNA, one strand shown
# Method in brief: as §1
# [6] = biological target: T5, EHF (Homo sapiens, UniProt Q9NZC4 1-300); settings: protein: recombinant; tags: N-terminal GST; dsDNA, one strand shown
# T5 sequence: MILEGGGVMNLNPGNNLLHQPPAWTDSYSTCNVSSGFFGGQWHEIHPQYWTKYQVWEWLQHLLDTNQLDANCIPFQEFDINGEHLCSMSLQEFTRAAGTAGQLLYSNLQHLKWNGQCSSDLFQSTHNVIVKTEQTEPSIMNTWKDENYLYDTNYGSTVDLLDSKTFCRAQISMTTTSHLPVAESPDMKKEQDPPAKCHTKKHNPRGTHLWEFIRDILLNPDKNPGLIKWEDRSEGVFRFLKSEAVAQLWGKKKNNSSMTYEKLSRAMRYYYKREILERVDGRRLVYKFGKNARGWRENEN
# Method in brief: as §1
# [7] = biological target: SPI1 (Homo sapiens, UniProt P17947 1-270); settings: protein: recombinant; tags: N-terminal GST; dsDNA, one strand shown
# Method in brief: as §1
# [8] = biological target: SPIB (Homo sapiens, UniProt Q01892 1-262); settings: protein: recombinant; tags: N-terminal GST; dsDNA, one strand shown
# Method in brief: as §1
# [9] = biological target: T6, ELK3 (Homo sapiens, UniProt P41970 1-407); settings: protein: recombinant; tags: N-terminal GST; dsDNA, one strand shown
# T6 sequence: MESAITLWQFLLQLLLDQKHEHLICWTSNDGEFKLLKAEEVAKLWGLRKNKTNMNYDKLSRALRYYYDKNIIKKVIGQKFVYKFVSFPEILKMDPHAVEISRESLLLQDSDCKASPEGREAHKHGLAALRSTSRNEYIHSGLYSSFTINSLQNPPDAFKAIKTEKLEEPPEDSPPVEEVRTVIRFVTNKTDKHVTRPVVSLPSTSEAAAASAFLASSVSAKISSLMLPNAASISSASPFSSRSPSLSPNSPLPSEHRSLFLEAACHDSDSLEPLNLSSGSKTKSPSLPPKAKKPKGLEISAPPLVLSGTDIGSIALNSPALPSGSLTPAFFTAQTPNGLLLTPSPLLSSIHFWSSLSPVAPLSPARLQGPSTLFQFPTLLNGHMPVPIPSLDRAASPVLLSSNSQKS
# Method in brief: as §1
# [10] = biological target: T7, FEV (Homo sapiens, UniProt Q99581 1-238); settings: protein: recombinant; tags: N-terminal GST; dsDNA, one strand shown
# T7 sequence: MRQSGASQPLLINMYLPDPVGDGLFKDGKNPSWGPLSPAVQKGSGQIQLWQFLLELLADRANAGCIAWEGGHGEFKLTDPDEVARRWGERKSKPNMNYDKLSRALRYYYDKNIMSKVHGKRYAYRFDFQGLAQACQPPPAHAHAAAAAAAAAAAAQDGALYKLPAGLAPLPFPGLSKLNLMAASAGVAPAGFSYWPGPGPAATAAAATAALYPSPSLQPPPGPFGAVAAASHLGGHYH
# Method in brief: as §1
# [11] = biological target: ETV5 (Homo sapiens, UniProt P41161 1-510); settings: protein: recombinant; tags: N-terminal GST; dsDNA, one strand shown
# Method in brief: as §1
# [12] = biological target: HSF1 (Homo sapiens, UniProt Q00613 1-529); settings: protein: recombinant; tags: N-terminal GST; chain copies: 3; dsDNA, one strand shown
# Method in brief: as §1
# [13] = biological target: T8, SPIC (Homo sapiens, UniProt Q8N5J4 1-248); settings: protein: recombinant; tags: N-terminal GST; dsDNA, one strand shown
# T8 sequence: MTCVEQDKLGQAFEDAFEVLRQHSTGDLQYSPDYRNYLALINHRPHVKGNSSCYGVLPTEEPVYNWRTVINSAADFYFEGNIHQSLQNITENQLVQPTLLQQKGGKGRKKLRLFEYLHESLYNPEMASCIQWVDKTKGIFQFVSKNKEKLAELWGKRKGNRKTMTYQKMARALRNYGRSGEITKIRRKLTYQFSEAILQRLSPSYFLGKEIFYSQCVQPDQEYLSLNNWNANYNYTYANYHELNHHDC
# Method in brief: as §1
# [14] = biological target: ELF4 (Homo sapiens, UniProt Q99607 1-663); settings: protein: recombinant; tags: N-terminal GST; dsDNA, one strand shown
# Method in brief: as §1
# [15] = biological target: T9, ELK4 (Homo sapiens, UniProt P28324-2 1-405); settings: protein: recombinant; tags: N-terminal GST; dsDNA, one strand shown
# T9 sequence: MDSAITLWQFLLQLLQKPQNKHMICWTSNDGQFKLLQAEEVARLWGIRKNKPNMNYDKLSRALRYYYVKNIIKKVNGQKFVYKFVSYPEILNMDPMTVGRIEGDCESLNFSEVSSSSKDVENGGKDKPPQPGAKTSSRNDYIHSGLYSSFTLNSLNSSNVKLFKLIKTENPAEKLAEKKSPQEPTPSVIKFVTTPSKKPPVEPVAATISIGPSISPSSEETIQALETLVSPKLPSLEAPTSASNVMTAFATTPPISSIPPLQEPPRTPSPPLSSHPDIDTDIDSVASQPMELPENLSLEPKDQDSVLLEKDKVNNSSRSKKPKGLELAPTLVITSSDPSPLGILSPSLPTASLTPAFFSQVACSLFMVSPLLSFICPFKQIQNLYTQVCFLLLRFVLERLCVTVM
# Method in brief: as §1
# [16] = biological target: T10, ETV2 (Homo sapiens, UniProt O00321 1-342); settings: protein: recombinant; tags: N-terminal GST; dsDNA, one strand shown
# T10 sequence: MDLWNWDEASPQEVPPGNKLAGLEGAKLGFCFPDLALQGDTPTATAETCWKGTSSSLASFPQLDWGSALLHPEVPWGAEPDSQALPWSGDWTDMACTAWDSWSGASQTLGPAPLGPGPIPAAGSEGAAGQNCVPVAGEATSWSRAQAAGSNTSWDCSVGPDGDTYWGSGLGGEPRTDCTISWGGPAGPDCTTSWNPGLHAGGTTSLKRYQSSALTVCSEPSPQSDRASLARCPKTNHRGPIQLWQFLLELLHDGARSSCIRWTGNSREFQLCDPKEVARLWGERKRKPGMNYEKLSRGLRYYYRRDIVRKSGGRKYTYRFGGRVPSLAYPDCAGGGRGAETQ
# Method in brief: as §1
# [17] = biological target: T11, ELF3 (Homo sapiens, UniProt P78545 1-371); settings: protein: recombinant; tags: N-terminal GST; dsDNA, one strand shown
# T11 sequence: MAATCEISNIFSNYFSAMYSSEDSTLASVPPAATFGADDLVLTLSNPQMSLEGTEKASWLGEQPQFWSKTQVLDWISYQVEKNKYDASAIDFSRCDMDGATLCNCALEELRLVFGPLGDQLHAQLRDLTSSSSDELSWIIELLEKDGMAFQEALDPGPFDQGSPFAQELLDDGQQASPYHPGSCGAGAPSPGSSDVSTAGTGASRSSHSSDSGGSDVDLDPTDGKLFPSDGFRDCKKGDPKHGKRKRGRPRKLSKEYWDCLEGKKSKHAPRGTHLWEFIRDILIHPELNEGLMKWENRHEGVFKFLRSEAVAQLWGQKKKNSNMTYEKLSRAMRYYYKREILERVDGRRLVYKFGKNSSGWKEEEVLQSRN
# Method in brief: as §1
# [18] = biological target: CRX (Homo sapiens, UniProt O43186 1-299); settings: protein: recombinant; tags: N-terminal GST; dsDNA, one strand shown
# Method in brief: as §1
# [19] = biological target: ETV1 (Homo sapiens, UniProt P50549 1-477); settings: protein: recombinant; tags: N-terminal GST; dsDNA, one strand shown
# Method in brief: as §1
# HSF1, sequence (Q00613 whole entry): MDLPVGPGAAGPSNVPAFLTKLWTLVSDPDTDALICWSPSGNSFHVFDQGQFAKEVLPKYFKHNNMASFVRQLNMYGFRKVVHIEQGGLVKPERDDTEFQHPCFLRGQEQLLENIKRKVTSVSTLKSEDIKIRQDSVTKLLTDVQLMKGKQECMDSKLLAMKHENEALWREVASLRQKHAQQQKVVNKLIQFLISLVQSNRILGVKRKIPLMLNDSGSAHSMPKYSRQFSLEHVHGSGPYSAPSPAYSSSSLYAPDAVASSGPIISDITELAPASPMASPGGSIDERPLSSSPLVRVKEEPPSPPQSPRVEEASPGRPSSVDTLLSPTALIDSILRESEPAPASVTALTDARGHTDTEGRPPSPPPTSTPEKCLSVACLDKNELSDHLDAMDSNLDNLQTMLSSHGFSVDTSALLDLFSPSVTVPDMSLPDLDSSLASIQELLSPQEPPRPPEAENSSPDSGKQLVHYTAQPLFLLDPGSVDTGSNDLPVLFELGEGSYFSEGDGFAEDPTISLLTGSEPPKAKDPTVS
# ETV1, sequence (P50549 whole entry): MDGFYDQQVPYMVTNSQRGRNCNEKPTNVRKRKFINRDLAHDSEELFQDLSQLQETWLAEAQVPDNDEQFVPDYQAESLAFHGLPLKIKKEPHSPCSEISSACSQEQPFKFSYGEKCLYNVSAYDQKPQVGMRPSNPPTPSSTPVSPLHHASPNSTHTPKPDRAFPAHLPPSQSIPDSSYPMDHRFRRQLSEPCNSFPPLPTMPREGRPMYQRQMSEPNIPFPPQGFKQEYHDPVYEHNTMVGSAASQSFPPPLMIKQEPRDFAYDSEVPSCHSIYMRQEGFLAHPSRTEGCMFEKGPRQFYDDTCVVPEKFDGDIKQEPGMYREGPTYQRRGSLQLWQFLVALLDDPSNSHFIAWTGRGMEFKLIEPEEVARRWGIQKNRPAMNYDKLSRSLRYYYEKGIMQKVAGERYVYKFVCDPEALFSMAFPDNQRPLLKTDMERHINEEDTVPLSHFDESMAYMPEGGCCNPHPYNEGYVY
# CRX, sequence (O43186 whole entry): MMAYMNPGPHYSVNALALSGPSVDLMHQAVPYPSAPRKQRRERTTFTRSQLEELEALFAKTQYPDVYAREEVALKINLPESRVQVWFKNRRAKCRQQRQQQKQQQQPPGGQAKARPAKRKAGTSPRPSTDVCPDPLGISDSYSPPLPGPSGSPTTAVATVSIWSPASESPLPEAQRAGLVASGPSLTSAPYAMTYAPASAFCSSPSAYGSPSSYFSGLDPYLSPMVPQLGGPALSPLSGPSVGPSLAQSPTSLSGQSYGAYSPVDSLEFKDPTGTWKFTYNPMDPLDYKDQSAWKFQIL
# SPIB, sequence (Q01892 whole entry): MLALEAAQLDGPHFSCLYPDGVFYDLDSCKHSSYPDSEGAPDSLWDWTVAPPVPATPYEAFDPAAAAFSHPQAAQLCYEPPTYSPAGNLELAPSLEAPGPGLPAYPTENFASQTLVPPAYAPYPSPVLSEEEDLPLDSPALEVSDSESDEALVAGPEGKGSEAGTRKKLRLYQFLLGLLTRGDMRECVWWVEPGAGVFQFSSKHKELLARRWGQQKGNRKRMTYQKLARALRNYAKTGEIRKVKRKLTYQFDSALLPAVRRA
# ETV5, sequence (P41161 whole entry): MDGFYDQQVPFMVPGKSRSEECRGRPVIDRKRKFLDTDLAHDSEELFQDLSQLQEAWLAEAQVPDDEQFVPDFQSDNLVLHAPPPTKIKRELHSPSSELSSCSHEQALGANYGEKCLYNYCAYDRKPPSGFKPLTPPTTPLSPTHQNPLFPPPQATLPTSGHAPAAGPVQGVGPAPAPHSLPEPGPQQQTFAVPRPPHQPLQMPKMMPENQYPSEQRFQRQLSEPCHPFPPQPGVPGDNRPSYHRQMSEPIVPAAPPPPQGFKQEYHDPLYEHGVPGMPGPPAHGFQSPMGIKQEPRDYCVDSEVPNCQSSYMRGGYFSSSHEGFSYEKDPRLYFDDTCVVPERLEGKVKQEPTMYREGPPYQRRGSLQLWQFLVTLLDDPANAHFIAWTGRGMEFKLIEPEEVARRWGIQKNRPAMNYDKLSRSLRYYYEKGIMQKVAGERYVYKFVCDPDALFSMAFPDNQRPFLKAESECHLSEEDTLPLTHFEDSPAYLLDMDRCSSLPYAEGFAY
# ELF1, sequence (P32519 whole entry): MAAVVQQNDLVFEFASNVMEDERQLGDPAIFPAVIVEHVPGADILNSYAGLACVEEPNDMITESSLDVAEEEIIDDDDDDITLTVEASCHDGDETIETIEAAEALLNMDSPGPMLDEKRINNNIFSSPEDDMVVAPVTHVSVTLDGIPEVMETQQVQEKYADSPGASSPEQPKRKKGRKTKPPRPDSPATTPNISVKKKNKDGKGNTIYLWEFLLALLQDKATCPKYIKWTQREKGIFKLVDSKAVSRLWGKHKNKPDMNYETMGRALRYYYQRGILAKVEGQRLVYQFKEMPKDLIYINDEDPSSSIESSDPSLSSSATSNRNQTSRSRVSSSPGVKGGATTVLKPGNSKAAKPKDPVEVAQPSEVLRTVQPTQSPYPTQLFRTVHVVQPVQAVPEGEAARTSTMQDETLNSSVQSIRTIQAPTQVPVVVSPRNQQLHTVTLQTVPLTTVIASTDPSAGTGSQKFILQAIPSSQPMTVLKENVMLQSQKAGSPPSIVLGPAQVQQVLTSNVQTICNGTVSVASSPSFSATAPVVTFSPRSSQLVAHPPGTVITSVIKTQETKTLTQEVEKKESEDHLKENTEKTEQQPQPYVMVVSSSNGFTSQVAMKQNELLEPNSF
# ELF4, sequence (Q99607 whole entry): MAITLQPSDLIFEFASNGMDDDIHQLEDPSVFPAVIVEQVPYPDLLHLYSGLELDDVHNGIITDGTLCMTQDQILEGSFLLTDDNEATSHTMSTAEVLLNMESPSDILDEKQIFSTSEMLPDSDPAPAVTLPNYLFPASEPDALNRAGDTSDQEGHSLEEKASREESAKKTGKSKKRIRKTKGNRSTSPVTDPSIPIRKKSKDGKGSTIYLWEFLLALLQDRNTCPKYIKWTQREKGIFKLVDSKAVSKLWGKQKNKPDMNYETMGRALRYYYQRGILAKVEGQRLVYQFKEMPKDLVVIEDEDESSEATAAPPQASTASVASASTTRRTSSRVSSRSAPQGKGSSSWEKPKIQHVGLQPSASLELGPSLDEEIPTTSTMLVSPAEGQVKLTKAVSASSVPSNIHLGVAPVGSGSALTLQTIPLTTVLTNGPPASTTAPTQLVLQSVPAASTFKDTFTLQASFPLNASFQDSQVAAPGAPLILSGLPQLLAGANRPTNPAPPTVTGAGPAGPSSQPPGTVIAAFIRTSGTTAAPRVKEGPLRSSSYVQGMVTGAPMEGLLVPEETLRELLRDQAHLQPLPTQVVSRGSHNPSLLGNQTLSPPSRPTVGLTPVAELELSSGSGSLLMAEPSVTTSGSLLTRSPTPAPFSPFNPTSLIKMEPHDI
sequence,measurement,setting,value
CCGATA,binding signal,[1],"1.16 fold enrichment (6-mer frequency, TF over GST control)"
same,binding signal,[2],"1.13 fold enrichment (6-mer frequency, TF over GST control)"
same,binding signal,[3],"1.14 fold enrichment (6-mer frequency, TF over GST control)"
same,binding signal,[4],"1.14 fold enrichment (6-mer frequency, TF over GST control)"
same,binding signal,[5],"1.17 fold enrichment (6-mer frequency, TF over GST control)"
same,binding signal,[6],"1.18 fold enrichment (6-mer frequency, TF over GST control)"
same,binding signal,[7],"1.09 fold enrichment (6-mer frequency, TF over GST control)"
same,binding signal,[8],"1.03 fold enrichment (6-mer frequency, TF over GST control)"
same,binding signal,[9],"1.14 fold enrichment (6-mer frequency, TF over GST control)"
same,binding signal,[10],"1.14 fold enrichment (6-mer frequency, TF over GST control)"
same,binding signal,[11],"1.15 fold enrichment (6-mer frequency, TF over GST control)"
same,binding signal,[12],"1.16 fold enrichment (6-mer frequency, TF over GST control)"
same,binding signal,[13],"1.2 fold enrichment (6-mer frequency, TF over GST control)"
same,binding signal,[14],"1.2 fold enrichment (6-mer frequency, TF over GST control)"
same,binding signal,[15],"1.08 fold enrichment (6-mer frequency, TF over GST control)"
same,binding signal,[16],"1.25 fold enrichment (6-mer frequency, TF over GST control)"
same,binding signal,[17],"1.05 fold enrichment (6-mer frequency, TF over GST control)"
same,binding signal,[18],"1.27 fold enrichment (6-mer frequency, TF over GST control)"
same,binding signal,[19],"1.16 fold enrichment (6-mer frequency, TF over GST control)"
